Assay results from PubChem BioAssay (NCATS).
Inconclusive results are not listed. Active and inactive are the calls of the source. Unless noted, the call rests on the fitted dose curve; in most records, active means well fitted curve in either direction with a large enough effect (not every such curve was filed as active); inconclusive means small, poorly fitted or top-dose-only effect, or another doubt; inactive means flat fitted curve, though single readings scatter.

Experiments:
[1] = molecular target: Lysosomal acid glucosylceramidase (Homo sapiens) (UniProt P04062); assay: Glucocerebrosidase-p2 (AID 348; in the data active means potency below about 10 µM; further: potency means the concentration at half of the fitted maximal effect); conditions: purified GBA, blue fluorogenic substrate, 40 min
Outline: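 Compounds titrated from 0.6 nM upwards against 0.2 nM enzyme in pH 5.9 citric acid/KH2PO4, taurocholate, tween-20; blue fluorogenic substrate 80 uM, 40 min room temperature, stopped and read Ex 365/Em 440 for AC50.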

[2] = molecular target: Cytochrome P450 1A2 (Homo sapiens) (UniProt P05177); assay: p450-cyp1a2 (AID 410; calls by dose curve;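 further: -100% = full effect of reference inhibitor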); conditions: recombinant CYP1A2, luciferin-ME demethylation, luminescence; series mostly up to 11.4 µM
Outline: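 20nM CYP1A2 with 100uM Luciferin-ME (at Km) in 100mM KPO4; compound preincubated 10 min, NADPH regeneration added, 60 min at room temperature. Luciferin quantified by luminescence after detection reagent; normalized to 57 uM furafylline.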

[3] = NFAT Signaling Pathway (AID 444); conditions: Jurkat NFAT-bla M1, carbachol, beta-lactamase ratio, 5 h; at 7.69 µM (top of the series) unless noted;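 further: carbachol stimulus at about its EC50 of 1 µM final; on the % scale 0 is the no-effect control and ±100 the full control effect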
Outline: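 Jurkat cells with NFAT-driven β-lactamase reporter and co-expressed M1 receptor, stimulated with carbachol (final 1 uM, ~EC50), compound titration, 5 h at 37 °C. CCF4 loaded 1 h at RT; 460/530 nm ratio gave %activity and AC50.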

[4] = Stat Signaling Pathway (AID 446); conditions: ME-180 SIE beta-lactamase reporter, IL-6 stimulated, 5 h; at 7.69 µM (top of the series) unless noted;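 further: ME-180 cervical cancer cells given 40 pM IL-6 alongside compound; SIE-controlled beta-lactamase reporter measured as 460/530 nm FRET emission ratio; on the % scale 0 is the no-effect control and ±100 the full control effect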
Outline: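 Reporter line: ME-180 cervical carcinoma, SIE-beta-lactamase. Treatment: compound with 40 pM IL-6, 5 hrs, 37 C, in low-serum OPTI-MEM with 10 mM HEPES pH 7.3. Detection: 460/530 nm fluorescence.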

[5] = molecular target: Glucocorticoid receptor (Homo sapiens) (UniProt P04150); assay: GR-GFP Redistribution (AID 450;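 active means compounds whose dose series gives a full or clear partial fitted curve of increased nuclear translocation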; further: potency means the concentration at half of the fitted maximal effect); conditions: U2OS GR-GFP nuclear translocation, laser cytometry, 2 h
[6] = molecular target: Glucocorticoid receptor (Homo sapiens) (UniProt P04150); assay: GR-EFC Redistribution (AID 451; calls by dose curve; further: potency means the concentration at half of the fitted maximal effect); conditions: CHO-K1 GR-EFC translocation, beta-gal luminescence, 2 h
Outline: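 CHO-K1 cells expressing nuclear EA and GR-ED fragments of b-gal; compounds titrated up to 46 uM final, 2 h at 37 C. GR nuclear translocation read as complemented b-gal luminescence after 1 h RT detection.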

[7] = molecular target: Mitogen-activated protein kinase 10 (Mus musculus) (UniProt Q61831); assay: JNK3 AlphaScreen Assay (AID 530); conditions: JNK3 lysate, c-Jun phosphorylation; series mostly up to 11.4 µM;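 further: kinase came from lysate of stimulated human HepG2 cells; signal reports phosphorylation of biotinylated GST-cJun 1-79 at Ser73 with 10 µM ATP; on the % scale 0 is the no-effect control and ±100 the full control effect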
Outline: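 Pre-activated (IL-1β/TNFα) JNK3 in HepG2 lysates phosphorylates biotin-GST-cJun(1-79), 10 uM ATP; anti-phospho-cJun(Ser73) AlphaScreen read at room temperature, pH 7.6 Tris buffer. Compounds pre-incubated 15 min as titrations.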

[8] = molecular target: 3',5'-cyclic-AMP phosphodiesterase 4B (Homo sapiens) (UniProt Q07343); assay: qHTS Assay for Inhibitors of PDE-IV (AID 607; active means well fitted activation curve with a large enough effect in the main read-out, with a control signal flat, not every such curve was filed as active; further: % of control where 0% means no effect); conditions: HEK293 ACTOne CNG channel cells, membrane potential fluorescence; series mostly up to 22.9 µM
Outline: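 Cell-based read-out of cAMP via a modified cyclic nucleotide-gated channel and membrane potential dye (535/590 nm) in HEK293 cells expressing PDE4 endogenously. Compounds tested up to 22.9 uM final; 100 uM RO 20-1724 reference.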

Sequence of Glucocorticoid receptor (Homo sapiens) (P04150 whole entry, looked up, the tested form may be a part): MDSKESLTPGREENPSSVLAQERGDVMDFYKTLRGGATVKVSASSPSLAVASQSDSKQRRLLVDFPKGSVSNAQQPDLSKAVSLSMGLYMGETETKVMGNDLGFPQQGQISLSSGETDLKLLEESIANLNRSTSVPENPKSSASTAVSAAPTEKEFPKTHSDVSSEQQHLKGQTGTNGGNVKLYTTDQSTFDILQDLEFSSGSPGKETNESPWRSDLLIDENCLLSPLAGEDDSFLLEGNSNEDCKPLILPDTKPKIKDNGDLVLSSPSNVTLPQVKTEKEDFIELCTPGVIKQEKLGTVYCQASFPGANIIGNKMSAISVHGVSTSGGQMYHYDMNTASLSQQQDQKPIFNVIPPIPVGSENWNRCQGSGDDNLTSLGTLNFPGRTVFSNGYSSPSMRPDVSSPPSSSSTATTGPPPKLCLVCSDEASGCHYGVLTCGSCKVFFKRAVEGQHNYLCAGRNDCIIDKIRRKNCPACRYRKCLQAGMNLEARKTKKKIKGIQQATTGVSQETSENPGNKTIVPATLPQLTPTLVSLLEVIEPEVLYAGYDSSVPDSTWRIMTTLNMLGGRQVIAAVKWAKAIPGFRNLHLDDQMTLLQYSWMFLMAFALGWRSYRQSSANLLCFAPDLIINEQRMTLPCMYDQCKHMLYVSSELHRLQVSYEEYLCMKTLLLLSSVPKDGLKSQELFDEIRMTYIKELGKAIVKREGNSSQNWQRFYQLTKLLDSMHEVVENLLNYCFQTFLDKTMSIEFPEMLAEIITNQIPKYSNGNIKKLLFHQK
Sequence of Lysosomal acid glucosylceramidase (Homo sapiens) (P04062 whole entry, looked up): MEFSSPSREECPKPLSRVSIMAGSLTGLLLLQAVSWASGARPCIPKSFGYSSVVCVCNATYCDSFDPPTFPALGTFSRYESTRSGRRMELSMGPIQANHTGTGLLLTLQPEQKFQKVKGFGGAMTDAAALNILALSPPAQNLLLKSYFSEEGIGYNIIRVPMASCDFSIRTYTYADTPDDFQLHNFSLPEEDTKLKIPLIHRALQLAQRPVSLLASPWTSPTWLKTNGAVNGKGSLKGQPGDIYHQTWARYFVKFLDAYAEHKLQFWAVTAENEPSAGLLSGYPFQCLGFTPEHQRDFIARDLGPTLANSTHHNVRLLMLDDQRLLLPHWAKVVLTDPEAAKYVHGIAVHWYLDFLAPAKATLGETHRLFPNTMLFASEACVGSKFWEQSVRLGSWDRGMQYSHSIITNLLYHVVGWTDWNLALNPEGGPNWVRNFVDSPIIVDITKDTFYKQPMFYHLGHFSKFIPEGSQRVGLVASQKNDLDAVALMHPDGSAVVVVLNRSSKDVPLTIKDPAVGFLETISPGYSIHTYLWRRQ
Sequence of Cytochrome P450 1A2 (Homo sapiens) (P05177 whole entry, looked up): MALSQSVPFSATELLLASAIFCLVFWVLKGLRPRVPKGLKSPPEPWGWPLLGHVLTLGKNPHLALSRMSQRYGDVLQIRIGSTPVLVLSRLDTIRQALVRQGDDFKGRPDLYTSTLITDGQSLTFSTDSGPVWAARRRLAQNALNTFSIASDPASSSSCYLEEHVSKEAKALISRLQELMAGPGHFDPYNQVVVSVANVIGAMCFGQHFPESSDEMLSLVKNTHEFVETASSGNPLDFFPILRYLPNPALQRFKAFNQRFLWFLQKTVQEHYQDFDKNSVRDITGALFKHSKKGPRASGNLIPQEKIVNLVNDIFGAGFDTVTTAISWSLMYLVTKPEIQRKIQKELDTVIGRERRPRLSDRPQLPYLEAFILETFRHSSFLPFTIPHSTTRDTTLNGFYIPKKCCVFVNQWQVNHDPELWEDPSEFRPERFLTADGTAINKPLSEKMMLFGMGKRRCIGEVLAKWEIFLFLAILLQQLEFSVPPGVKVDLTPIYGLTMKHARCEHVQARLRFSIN
Sequence of 3',5'-cyclic-AMP phosphodiesterase 4B (Homo sapiens) (Q07343 whole entry, looked up): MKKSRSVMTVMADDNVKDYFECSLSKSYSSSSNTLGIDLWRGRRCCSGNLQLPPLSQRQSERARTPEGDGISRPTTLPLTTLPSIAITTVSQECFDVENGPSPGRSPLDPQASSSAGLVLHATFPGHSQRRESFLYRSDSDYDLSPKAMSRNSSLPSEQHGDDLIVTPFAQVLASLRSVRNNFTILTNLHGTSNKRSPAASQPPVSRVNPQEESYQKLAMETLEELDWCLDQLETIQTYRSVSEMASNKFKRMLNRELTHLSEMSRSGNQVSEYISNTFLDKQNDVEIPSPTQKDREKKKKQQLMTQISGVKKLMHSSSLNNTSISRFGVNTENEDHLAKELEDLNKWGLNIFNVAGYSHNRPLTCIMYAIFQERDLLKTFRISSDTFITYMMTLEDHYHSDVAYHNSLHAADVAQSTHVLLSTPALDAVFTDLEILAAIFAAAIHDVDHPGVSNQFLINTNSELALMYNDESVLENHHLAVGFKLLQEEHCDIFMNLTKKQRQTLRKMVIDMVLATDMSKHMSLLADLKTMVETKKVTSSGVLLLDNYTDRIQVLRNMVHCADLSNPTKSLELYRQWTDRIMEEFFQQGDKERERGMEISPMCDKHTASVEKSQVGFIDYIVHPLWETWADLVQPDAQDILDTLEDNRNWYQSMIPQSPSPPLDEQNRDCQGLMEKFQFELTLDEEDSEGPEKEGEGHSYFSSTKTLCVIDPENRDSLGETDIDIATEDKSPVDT

CCCCNN
inactive: Potency [1] > 11.4 µM | activity change, negative = inhibition [2] -6.5% [at 2.29 µM] | activity change, negative = inhibition [3] 9.69% | activity, negative = inhibition [4] 4.29% | Potency [5] > 46 µM | Potency [6] > 9.22 µM | Potency [7] | Potency [8]
